In all, about 48,000 compounds went through this assay and about 13,000 (27%) showed an effect of 50% or more. The list shows a part of the results.
Each compound was assayed on Wolbachia pipientis (assay: Anti-Wolbachia Cell-Based Screen). Conditions: 5 µM.
Assay type: functional
Parameters: scale not given: in the data most compounds retested in dose-response had high values

Point of comparison: CC(C)c1ccc(CS(=O)(=O)CC(=O)NCc2ccccc2F)cc1, “Percent Effect” value -59.22%. Against it:
- COCC(=O)Nc1cc(S(=O)(=O)C(F)(F)F)ccc1OC — higher, 4.656%
- CCc1nc(C)c(CN2CCOC(Cc3cccc4ccccc34)C2)[nH]1 (stereo unspecified) — higher, 10.02%
- Cn1cnc2c1CCN(Cc1noc(-c3ccccc3)n1)C2 — higher, 2.267%
- OCCOc1ccccc1CN1CCCC(O)(CO)C1 (stereo unspecified) — higher, 16.2%
- c1ccc(-c2nc(CN3CCn4c(nnc4C4CC4)C3)no2)cc1 — higher, -9.405%
- CC1(c2ccccc2)CCCN(Cc2nnc(-c3cccnc3)o2)C1 (stereo unspecified) — higher, -17.9%
- Cc1nc(CN2CCCC(C)(CO)C2)no1 (stereo unspecified) — higher, 110.1%
- Cc1ccc(-c2nnc(CN3CCCC(O)(CO)CC3)o2)n1C (stereo unspecified) — higher, -4.067%
- OCC1(O)CCCN(Cc2nnc(-c3ccccc3)o2)CC1 (stereo unspecified) — higher, 97.17%
- Cc1nc(CN2CCCN(CC(=O)N(C)CCC#N)CC2)no1 — higher, 3.648%
- OCC1(O)CCCN(Cc2noc(-c3ccccc3)n2)C1 (stereo unspecified) — higher, 97.27%
- Cc1cc(CN2CCCC(C)(CO)C2)ccc1F (stereo unspecified) — higher, -2.653%
- CN(C)CC1(O)CCCN(c2noc(-c3ccccc3)n2)CC1 (stereo unspecified) — higher, -6.371%
- OCC1(O)CCCN(Cc2noc(-c3ccccc3)n2)CC1 (stereo unspecified) — higher, 104.1%
- O=C(O)C(F)(F)F.O=C(O)C(F)(F)F.O=C([C@H]1CN(Cc2nccs2)C[C@H]2OCC[C@@H]12)N1CCCCO1 — higher, -13.3%
- CCN1CCC2(CCC1=O)CN(c1cnc3ccccc3n1)CCN2C (stereo unspecified) — higher, 10.67%
- CCNC(=O)N(C)CCCc1n[nH]c(N)c1C#N — higher, -6.653%
- CC(C)n1ccnc1C1CCCN(c2cc(C(=O)NC3CC3)ccn2)C1 (stereo unspecified) — higher, 11.95%
- OCC1(O)CCN(Cc2noc(-c3ccccc3)n2)CC1 — higher, 112.4%
- Cc1cnn(C2CN(Cc3noc(-c4ccccc4)n3)C2)c1 — higher, 6.311%
- Cn1ccnc1CN1CCN(Cc2noc(-c3ccccc3)n2)CC1 — higher, -3.916%
- CCCC(N)CNS(=O)(=O)Cc1cccc(C#N)c1.Cl (stereo unspecified) — higher, -1.555%
- Cn1nc2c(cc1=O)CN(CCCOc1ccc(C#N)cc1)CC2 — higher, -8.416%
- CC(C)OCCCNC(=O)CS(=O)(=O)Cc1ccc(Cl)c(Cl)c1 — higher, -2.776%
- CC(C)OCCCNC(=O)CS(=O)(=O)Cc1ccc(Cl)cc1 — higher, 111.2%
- CC(C)OCCCNC(=O)CS(=O)(=O)Cc1cccc(Cl)c1 — higher, 109.4%
- Cc1ccc(CS(=O)(=O)CC(=O)NCc2ccccc2F)cc1 — higher, -26.12%
- Cc1cccc(CS(=O)(=O)CC(=O)NCCCOC(C)C)c1 — higher, -2.072%
- CC(C)OCCCNC(=O)NC(C)c1ccc(-n2cncn2)cc1 (stereo unspecified) — higher, 21.75%
- CC(NC(=O)NCCCN(C)S(C)(=O)=O)c1cccc(Cl)c1 (stereo unspecified) — higher, -5.228%
- CC(C)OCCCNC(=O)CS(=O)(=O)Cc1ccc(C(C)C)cc1 — higher, 60.49%
- Cc1ccc(CS(=O)(=O)CC(=O)NCCCOC(C)C)cc1 — higher, 104.7%
- CC(C)(C)CC(=O)NCC(=O)NS(=O)(=O)c1cccnc1 — higher, -1.885%
- COc1ncnc(N(C)C)c1NC(=O)Cc1cc(F)ccc1F — higher, -32.31%
- CC(C)(C)c1ccc(C2(C(=O)NCCCS(C)(=O)=O)CC2)cc1 — higher, -6.927%
- CC(C)OCCCNC(=O)CN1CCC(N2CCN(C)C2=O)CC1 — higher, -1.952%
- Cc1ccc(C)c(CS(=O)(=O)CC(=O)Nc2ccc(F)cc2F)c1 — higher, -7.067%
- Cc1ccc(C)c(CS(=O)(=O)CC(=O)NCCCOC(C)C)c1 — higher, 103.7%
- Cc1ccc(C)c(CS(=O)(=O)CC(=O)NC(C)c2ccc(F)cc2F)c1 (stereo unspecified) — higher, 34.69%
- CC(C)OCCCNC(=O)CS(=O)(=O)Cc1ccc(C(C)(C)C)cc1 — higher, 103.7%
- Cc1cc(NC(=O)CNc2ccc(Br)cc2F)on1 — higher, -13.69%
- CNC(=O)[C@@H](CC(C)C)N1CCC[C@H]1C(=O)N(C)Cc1ccccc1.Cl — higher, 3.832%
- CS(=O)(=O)N1CCc2c(nnn2CC2CC2)C1COCC1CC1 (stereo unspecified) — higher, 9.145%
- CNC(=O)CCc1cc(C2CCCN2C(=O)CO)nc(C)n1 (stereo unspecified) — higher, 135.9%
- Cc1nc(O)cc(CCNC(=O)CC[C@@H]2CCCN3CCCC[C@H]23)n1 — higher, -10.54%
- CNC(=O)CCN1CCCC1c1ccccc1Br (stereo unspecified) — higher, 10.79%
- NC(=O)CN1CCN(S(=O)(=O)N2CCCC2c2ccco2)CC1 (stereo unspecified) — higher, -1.711%
- CCOc1ccc(CC(=O)N2CCCC2c2cc(C)on2)cc1 (stereo unspecified) — higher, 5.942%
- CNC(=O)CCc1cc(C2CCCN2S(C)(=O)=O)nc(C)n1 (stereo unspecified) — higher, 95.26%
- Cc1nc(CCC(N)=O)cc(C2CCCN2S(C)(=O)=O)n1 (stereo unspecified) — higher, 118%
- Cc1cc(C2CCCN2C(=O)c2ccc(OCC(N)=O)cc2)no1 (stereo unspecified) — higher, 5.942%
- Cc1noc(C)c1CN(C)C(=O)C1CCCCN1S(C)(=O)=O (stereo unspecified) — higher, -0.5133%
- Cc1nc(CCC(N)=O)cc(C2CCCCN2S(C)(=O)=O)n1 (stereo unspecified) — higher, 110.4%
- Cc1cc(C2CCCN2C(=O)COc2ccc(CC#N)cc2)no1 (stereo unspecified) — higher, -10.78%
- Nc1nc2c(c(N3CCC(CCn4cccn4)CC3)n1)CCNCC2 — higher, 1.454%
- CC(Cc1ccc2c(c1)OCO2)c1cn(CCN2CCCC2)nn1 (stereo unspecified) — higher, 21.75%
- COCCN(C(=O)c1ccn(-c2ccc(OC)cc2)n1)C(C)C(N)=O (stereo unspecified) — higher, 143%
- CN(C)CCN(Cc1cccnc1)C(=O)c1ccn(-c2ccccc2)n1 — higher, 1.059%
- COc1ccc(SC(C)C(=O)N2CCC(O)CC2)cc1 (stereo unspecified) — higher, 1.982%
- CC(C)N(C)CC(=O)Nc1ccc(-n2ccc(C(N)=O)n2)cc1 — higher, -7.566%
- COc1ccc(-n2ccc(C(=O)N3CCC(C(N)=O)C3)n2)cc1 (stereo unspecified) — higher, -0.5166%
- COc1ccc(-n2ccc(C(=O)N(CCN(C)C)C(C)C)n2)cc1 — higher, 158.8%
- COc1ccc(-n2ccc(C(=O)N(C)C(C)C3(C)CC3)n2)cc1 (stereo unspecified) — higher, 114.7%
- COCCN(CCOC)C(=O)c1ccn(-c2ccccc2Cl)n1 — higher, 2.098%
- CCC(C)C(=O)NCc1ccn(-c2ccc(F)cc2)n1 (stereo unspecified) — higher, -3.834%
- CCC[C@@H](NC(N)=O)C(=O)N1CCc2ccccc2CC1 — higher, 5.215%
- O=C(NCCOc1ccc(F)c(F)c1)NCc1ccncc1 — higher, -13.71%
- Cc1cc(CNC(=O)N2CCN(C(C)c3cccnc3)CC2)c(C)o1 (stereo unspecified) — higher, -1.868%
- CN1[C@@H](CCC(=O)NCc2ccc(F)cc2)CNC(=O)[C@H]2NCC[C@H]21 — higher, 3.15%
- N#Cc1cnc(N2CCC3(CC2)OCCO3)nc1N — higher, 125%
- N#Cc1cnc(N2Cc3cnn(Cc4ccc(F)cc4)c3C2)nc1N — higher, -0.8846%
- CC1CCN(c2ncc(C#N)c(N)n2)CC1 — higher, 102.6%
- CCc1nsc(N2CCC3(CC2)OCCO3)n1 — higher, -6.104%
- CC1CCN(c2ncc3c(n2)CN(c2ccc4c(c2)OCO4)C3=O)CC1 — higher, -9.746%
- CC1CCN(c2ncc3c(n2)CN(c2ccccc2)C3=O)CC1 — higher, -3.671%
- CC(C)(C)c1cnc(CN2CCC(NC(=O)NC3CCCCC3)CC2)o1 — higher, -3.337%
- CCn1c(Cn2cncn2)nnc1C1CCN(Cc2ccc(C)o2)CC1 — higher, -1.569%
- Cc1cc(=O)[nH]c(-n2nc(C)c(CCC(=O)NCc3ccco3)c2C)n1 — higher, 133%
- Cc1cc(=O)[nH]c(-n2nc(C)c(CCC(=O)NCc3cccs3)c2C)n1 — higher, 127.2%
- Cc1nc(CNc2ccc(C(=O)NCc3ccco3)cc2C)no1 — higher, -9.034%
- Cc1csc(CNC(=O)CCCc2cccs2)n1 — higher, 21.24%
- Cc1ccc2cnn(CCC(=O)NCc3c(C)nn(C)c3C)c2c1 — higher, -12.76%
- Cc1nc(CNC(=O)CCCc2cccs2)no1 — higher, -18.16%
- O=C1OCCN1Cc1cccc(F)c1C(F)(F)F — higher, -13.53%
- CCS(=O)(=O)NCCN1CCc2ccc(F)cc2C1C (stereo unspecified) — higher, -17.56%
- O=C(Cc1ccccc1)NC[C@H]1Cn2ccnc2CO1 — higher, -7.774%
- Cc1ccnc(CC(C)N(C)c2cc(CCN)nc(C)n2)c1 (stereo unspecified) — higher, -16.25%
- Cc1nn(C)c(Cl)c1C1CCCN1C(=O)c1ccoc1C (stereo unspecified) — higher, 103.1%
- Cc1nn(C)c(Cl)c1C1CCCN1C(=O)c1ccnn1C (stereo unspecified) — higher, 108%
- Cc1nn(C)c(Cl)c1C1CCCN1C(=O)c1cccn1C (stereo unspecified) — higher, 113.6%
- Cc1noc(C)c1C(=O)N1CCCC1c1c(C)nn(C)c1Cl (stereo unspecified) — higher, 2.958%
- COc1c(C2CCCN2C(=O)c2ccoc2C)c(C)nn1C (stereo unspecified) — higher, -17.99%
- COc1c(C2CCCN2C(=O)c2cccn2C)c(C)nn1C (stereo unspecified) — higher, -5.9%
- COc1c(C2CCCN2C(=O)c2ccnn2C)c(C)nn1C (stereo unspecified) — higher, -14.45%
- OC(CN(Cc1ccccc1)Cc1ccon1)c1cccs1 (stereo unspecified) — higher, -5.25%
- CCCn1[nH]cc/c1=N\C(=O)CN1CCCC1Cn1cccn1 (stereo unspecified) — higher, -1.433%
- CCN(CC1CCOC1)C(=O)c1cc(OC)c2c(c1)OCCO2 (stereo unspecified) — higher, -3.228%
- Cl.c1ncc(-c2ccc(C3CNCCO3)nc2)cn1 (stereo unspecified) — higher, 106.1%
- COc1ccc(-c2c[nH]c([C@@H]3COCCN3)n2)cc1 — higher, -8.862%
- COc1ccc(-c2ccc(C3CNCCO3)nc2)cc1.Cl (stereo unspecified) — higher, 122.1%
- Cc1ccc(-c2ccc(C3CNCCO3)nc2)cc1.Cl (stereo unspecified) — higher, 114.4%
- COc1ccc(-c2cnc(CN3CCCC3CO)o2)cc1 (stereo unspecified) — higher, -7.324%
- Cl.c1ccc(-c2ccc(C3CNCCO3)nc2)cc1 (stereo unspecified) — higher, -0.3347%
- Cl.Clc1ccc(-c2ccc(C3CNCCO3)nc2)cc1 (stereo unspecified) — higher, 122.6%
- CCNc1ccnc(NCC2CNCCO2)n1 (stereo unspecified) — higher, -11.04%
